Screens (PubChem)
Rows were chosen to be rich in hits. Some 3.8% of all compounds tested hit in one or more screens of this group.
rRNA inh HTS – inhibits bacterial ribosomal RNA function over humanized ribosomes; E. coli WT GFP vs humanized-ribosome RFP mutants, fluorescence, 24 h; active compounds read low; DMSO median 0, no signal -100; GFP signal change (wild-type ribosome), % (test concentration not listed); hit rate 1.6% among 350,000;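 active means significant combined selectivity score with lowered wild-type GFP, culture density cut under 30%, mutant RFP and density less affected; inactive means any of these conditions unmet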
ADAM10 inh – inhibits human ADAM10; recombinant ADAM10, EDANS/DABCYL FRET peptide cleavage, 3 h; AID 720582; inhibition, % at 7 µM; O14672; hit rate 0.62% among 370,000;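 active means inhibition above a per-campaign cutoff equal to the mean of compounds falling between control-based bounds plus 3 SD, cut at about 20% in these data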
KLK7 zymogen act – activates the human kallikrein-7 zymogen; P49862; purified proKLK7, EDANS-DABCYL substrate fluorescence; 100% is mature enzyme control, 0% vehicle; activation, % at 7 µM; hit rate 0.9% among 370,000;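 active means activation above the mean of all tested compounds plus 3 SD, computed per campaign excluding outliers beyond control limits, cut at about 13% in these data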
ADAM17 inh – ADAM17 inhibition, QFRET primary screen | hit rate 0.83% among 370,000 | P78536 | inhibition, % at 6.95 µM | AID 720648 | recombinant ADAM17, EDANS/DABCYL FRET peptide cleavage;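 active means inhibition above the mean of compounds lying between control limits plus 3 SD, set per campaign, cut at about 8.5% in these data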
Target sequence (P78536 215-824 limits assumed): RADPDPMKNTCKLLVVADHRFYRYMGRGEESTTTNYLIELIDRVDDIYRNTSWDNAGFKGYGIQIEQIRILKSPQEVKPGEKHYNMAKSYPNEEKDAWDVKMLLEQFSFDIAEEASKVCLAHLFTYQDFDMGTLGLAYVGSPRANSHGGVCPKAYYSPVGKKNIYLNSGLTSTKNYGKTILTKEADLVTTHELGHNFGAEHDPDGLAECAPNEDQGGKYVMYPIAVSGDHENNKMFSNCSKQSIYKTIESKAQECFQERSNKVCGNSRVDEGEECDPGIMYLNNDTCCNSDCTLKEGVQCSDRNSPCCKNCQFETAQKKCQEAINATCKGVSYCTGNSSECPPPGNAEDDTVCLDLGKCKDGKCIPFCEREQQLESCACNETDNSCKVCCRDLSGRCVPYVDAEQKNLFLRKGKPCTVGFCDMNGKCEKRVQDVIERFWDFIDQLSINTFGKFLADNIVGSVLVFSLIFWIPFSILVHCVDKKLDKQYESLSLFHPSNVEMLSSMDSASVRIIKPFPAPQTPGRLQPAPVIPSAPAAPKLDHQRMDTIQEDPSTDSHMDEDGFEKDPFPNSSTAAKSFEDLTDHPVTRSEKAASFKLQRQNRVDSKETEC
FGF22 binding – shifts melting point of recombinant human FGF22; Q9HCT0; recombinant FGF22 thermal shift, SYPRO orange fluorescence; percent of sucrose octasulfate shift, DMSO zero; activity (Tm shift, normalised), % at 9.99 µM; hit rate 1.5% among 340,000;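 active means mean Tm shift, scaled 0 neutral to 100 positive control, at about 1.3% or above, every replicate too, limit read from the data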
Of the large screens only hits and unclear results are named; the others gave an inactive call.

C#CCOCCOCCOCCNc1nc(N2CCN(C(=O)CCCCCCCCCCNC(=O)[C@H](CCCCN)n3cc(CCO)nn3)CC2)nc(N2CCN(C(=O)CCCCCCCCCCNC(=O)[C@H](CCCCN)n3cc(CCCC(=O)O)nn3)CC2)n1	rRNA inh HTS -40.4
O=C(CCN1C(=O)c2cccc3cccc(c23)C1=O)Nc1ccccc1	FGF22 binding 43.2 (no result: rRNA inh HTS)
CCCNC(=O)N1C[C@H](C)[C@@H](OC)CN(C)C(=O)c2ccc(NS(C)(=O)=O)cc2OC[C@H]1C	none (no result: ADAM10 inh, KLK7 zymogen act, ADAM17 inh)
C[C@H]1CCCCO[C@@H](CN(C)C(=O)c2ccccc2)[C@@H](C)CN([C@@H](C)CO)C(=O)c2cc(NS(=O)(=O)c3ccc(Cl)cc3)ccc2O1	none (no result: ADAM10 inh, KLK7 zymogen act, ADAM17 inh)
O=[N+]([O-])c1cccnc1N1CCN(c2ccccc2F)CC1	rRNA inh HTS -34.5
C[C@H]1CN([C@@H](C)CO)C(=O)c2cccc(NC(=O)Nc3ccc4c(c3)OCO4)c2O[C@@H]1CN(C)Cc1ccc(C(=O)Nc2ccccc2N)cc1	none (no result: ADAM10 inh, KLK7 zymogen act, ADAM17 inh)
O=C(/C=C/Nc1ccccc1Oc1ccccc1)c1ccco1	rRNA inh HTS -32.4 (no result: FGF22 binding)
COc1ccc(CNC(=O)CN2CCN(S(=O)(=O)c3cccs3)CC2)cc1OC	FGF22 binding 43
Cc1c(C)c2c(OCC(=O)N3CCC(C(N)=O)CC3)cc3c(c2oc1=O)CCC(C)(C)O3	KLK7 zymogen act 32 (no result: rRNA inh HTS)
O=C(C[C@H]1CC[C@H]2[C@@H](COC[C@@H](O)CN2C(=O)c2ccccc2)O1)Nc1ccccc1	none (no result: ADAM10 inh, KLK7 zymogen act, ADAM17 inh)
Cc1ccc(N2C(=O)c3cccc4cccc(c34)C2=O)cc1	none
Cc1ccc(/C=N/N=C/c2ccc(C)s2)s1	none (no result: rRNA inh HTS, FGF22 binding)
CCCOc1ccc(-c2cn3ccccc3n2)cc1	FGF22 binding 43
Cc1ccc(S(=O)(=O)NCC(=O)N/N=C/c2ccc(Cl)cc2Cl)cc1	none
O=C(N/N=C/c1cc([N+](=O)[O-])ccc1O)C1CC1	none
COc1cccc(C#Cc2cnc3c(c2)C(=O)N([C@H](C)CO)C[C@@H](C)[C@@H](CN(C)C(=O)C2CCOCC2)O3)c1	none (no result: ADAM10 inh, KLK7 zymogen act, ADAM17 inh)
Cc1ccc(OCc2nc(C#N)c(N3CCCCC3)o2)cc1	rRNA inh HTS -32
CCOC(=O)c1c(NC(=O)Cn2ccsc2=N)sc(C)c1C	FGF22 binding 43.2
CC(C)n1nnnc1C1c2ccccc2C(=O)N1CCc1c[nH]c2ccccc12 (centres undefined)	rRNA inh HTS -30
COc1ccc(NC(=S)Nc2ccc3cn[nH]c3c2)cc1	none
COc1ccc(OCC(=O)N2c3ccccc3CC2C)c([N+](=O)[O-])c1 (centres undefined)	rRNA inh HTS -24
CCOC(=O)c1nnc(-c2ccccc2)nc1N1CC(C)OC(C)C1 (centres undefined)	none
C/C=C/c1cnc2c(c1)C(=O)N([C@H](C)CO)C[C@H](C)[C@H](CN(C)C(=O)Nc1c(C)noc1C)O2	none (no result: ADAM10 inh, KLK7 zymogen act, ADAM17 inh)
CCCN1C[C@@H](C)[C@H](OC)CN(C)C(=O)c2cc(NC(=O)c3ccc4c(c3)OCO4)ccc2OC[C@H]1C	none (no result: ADAM10 inh, KLK7 zymogen act, ADAM17 inh, FGF22 binding)
O=C(NCCc1c[nH]c2ccccc12)/C(=C/c1ccco1)NC(=O)c1ccco1	FGF22 binding 43
C=CCn1c(SCc2ccc(Cl)cc2)nc2cc(C(=O)N3CCC(C(N)=O)CC3)ccc2c1=O	FGF22 binding 20.8
COCc1[nH]nc2c1C(c1ccc(F)cc1)N(c1ccccc1)C2=O (centres undefined)	none
O=C(N[C@@H]1CC[C@@H](CCNS(=O)(=O)c2ccccc2)O[C@H]1CO)c1cccc(F)c1	none (no result: ADAM10 inh, KLK7 zymogen act, ADAM17 inh)
COc1ccccc1NC(=O)CN1CCSc2ccccc21	rRNA inh HTS -21
CC(C)Oc1ccc(C(=O)Nc2ccc(C(F)(F)F)n(C)c2=O)cc1	FGF22 binding 43.8
C[C@]12c3[nH]c4ccc(Cl)cc4c3CCN1C(=O)[C@@H](CC(=O)NCc1ccco1)C[C@@H]2C(=O)N1CCOCC1	rRNA inh HTS -23
Cn1c(=O)c2[nH]c(Cc3cccc(O)c3)nc2n(C)c1=O	none (no result: FGF22 binding)
Cc1cc(C)cc(NC(=S)NCc2ccncc2)c1	FGF22 binding 44
COc1ccc(S(=O)(=O)N(C)C[C@H]2OCCCC[C@H](C)Oc3ccc(NC(=O)NC(C)C)cc3C(=O)N([C@@H](C)CO)C[C@H]2C)cc1	none (no result: ADAM10 inh, KLK7 zymogen act, ADAM17 inh)
COc1ccc(NS(=O)(=O)c2ccc(N/N=C(\C)c3ccncc3)c([N+](=O)[O-])c2)cc1	rRNA inh HTS -23
COc1ccc(OC)c(NC(=O)c2cc3n(n2)C(C(F)(F)F)CC(c2ccc4c(c2)OCO4)N3)c1 (centres undefined)	none (no result: rRNA inh HTS, FGF22 binding)
COc1ccc(Cc2nc3c([nH]2)c(=O)n(C)c(=O)n3C)cc1OC	FGF22 binding 43.5
CC(C)COc1ccc(C(=O)NC(Cc2c[nH]c3ccccc23)C(=O)NN)cc1 (centres undefined)	rRNA inh HTS -34.7
O=C(NC(=S)N1CCc2ccccc21)c1ccccc1Br	none (no result: rRNA inh HTS, FGF22 binding)
S=C(NCCCN1CCOCC1)N1CCN(c2nc(-c3ccccc3)cs2)CC1	rRNA inh HTS -22
O=c1cc(CO)oc(C(Nc2ccccn2)c2cccc(F)c2)c1O (centres undefined)	none
CC(=O)Nc1ccc2c(COC(=O)CC3Sc4ccccc4NC3=O)cc(=O)oc2c1 (centres undefined)	FGF22 binding 43
CN(C)CCCNC(=O)C[C@H]1CC[C@H]2[C@@H](COc3ccc(NC(=O)c4ccccc4F)cc3C(=O)N2C)O1	none (no result: ADAM10 inh, KLK7 zymogen act, ADAM17 inh)
COC(=O)c1cc(OC)c(OC)cc1NC(=O)c1ccccc1	none (no result: rRNA inh HTS, FGF22 binding)
CCOC(=O)c1ccc(NC(=S)NCCc2ccccc2F)cc1	FGF22 binding 44 (no result: rRNA inh HTS)
COc1ccc(N2CCN(C(=O)C3CCCN(c4ncnc5c4nc4n5CCCCC4)C3)CC2)cc1 (centres undefined)	rRNA inh HTS -26.3
Oc1ccc(C=Nc2cccc3ncccc23)c(O)c1	none (no result: rRNA inh HTS, FGF22 binding)
O=C(Nc1ccc(S(=O)(=O)N2CCOCC2)cc1)c1cc(-c2cc(Cl)ccc2O)n[nH]1	rRNA inh HTS -38.0, ADAM10 inh 26.6
C[C@H]1CN([C@@H](C)CO)C(=O)c2c(c3ccccc3n2C)-c2ccccc2CO[C@@H]1CN(C)Cc1ccc(C(F)(F)F)cc1	none (no result: ADAM10 inh, KLK7 zymogen act, ADAM17 inh, FGF22 binding)
COc1cccc(C2=NN(C(=O)c3ccc(C)o3)C(O)(C(F)(F)F)C2)c1 (centres undefined)	FGF22 binding 43 (no result: rRNA inh HTS)
O=C(C[C@@H]1C=C[C@@H](NC(=O)c2ccc3c(c2)OCO3)[C@H](CO)O1)NCc1ccc(Oc2ccccc2)cc1	none (no result: ADAM10 inh, KLK7 zymogen act, ADAM17 inh)
O=C(CCCCCn1c(=S)[nH]c2ccc(N3CCOCC3)cc2c1=O)NCc1ccc(Cl)cc1	rRNA inh HTS -24.5
COCC(=O)N1CC[C@H]2[C@H](CO)Nc3ccc(-c4cccc(C(=O)N(C)C)c4)cc3[C@H]21	none (no result: ADAM10 inh, KLK7 zymogen act, ADAM17 inh)
C[C@H]1COCn2nncc2CC[C@H](Cc2ccccc2)C(=O)N1	none (no result: ADAM10 inh, KLK7 zymogen act, ADAM17 inh, FGF22 binding)
CCCCN(C)CCNC(=O)c1ccc(Cn2c(=S)[nH]c3ccc(Br)cc3c2=O)cc1	rRNA inh HTS -52.8
Cc1cc2ccccc2nc1SCC(=O)NC1CCCC1	FGF22 binding 43
COc1ccc(NC(=O)N[C@@H]2CC[C@H](CC(=O)NC3CCCCC3)O[C@@H]2CO)cc1	none (no result: ADAM10 inh, KLK7 zymogen act, ADAM17 inh)
O=C(c1ccco1)N1N=C(c2ccc(Cl)cc2)CC1(O)C(F)(F)F (centres undefined)	FGF22 binding 43
O=C(O)/C=C/C(=O)Nc1ccc2c(c1)C(=O)c1ccccc1C2=O	rRNA inh HTS -35.2
CCOC(=O)[C@@H]1[C@H]2COc3cc(OC)ccc3[C@@H]2N2C(=O)N(c3ccc(F)cc3)C(=O)[C@]12C	FGF22 binding 44.4
